High-throughput results (PubChem BioAssay)
Only some compounds are listed: those with a hit (about 9% of all), similar ones and a draw of the others.
G9a inh: qHTS Assay for Inhibitors of Histone Lysine Methyltransferase G9a | G9a H3K9 monomethylation, AlphaScreen, 2 h | hit rate 8.8% among 350,000 | AID 504332, 2011 | Potency, µM (titrated, usually from 102 µM), hits mostly inhibitors | Histone-lysine N-methyltransferase EHMT2 (Homo sapiens), Q96KQ7; note: nearly all actives have a fitted effect of over 75% in size
Target sequence (Q96KQ7 913-1193 limits assumed): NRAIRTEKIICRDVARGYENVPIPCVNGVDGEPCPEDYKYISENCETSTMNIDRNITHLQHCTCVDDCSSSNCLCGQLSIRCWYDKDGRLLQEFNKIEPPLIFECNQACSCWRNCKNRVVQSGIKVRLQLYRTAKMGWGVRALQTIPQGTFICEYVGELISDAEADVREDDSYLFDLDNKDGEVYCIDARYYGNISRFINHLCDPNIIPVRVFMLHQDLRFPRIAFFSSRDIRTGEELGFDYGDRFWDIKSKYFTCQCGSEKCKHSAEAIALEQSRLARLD
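Chemiluminescent proximity detection of H3K9 monomethylation, read after 10 min bead incubation in the dark. Reaction: 20 nM G9a, 500 nM biotin-H3K9 peptide, 20 uM SAM cofactor, 2 h, room temperature, following 15 min enzyme-compound preincubation.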
BAZ2B block: qHTS Assay for Inhibitors of BAZ2B. Potency, µM (series often up to 114 µM), usual class: inhibitors. Bromodomain adjacent to zinc finger domain protein 2B (Homo sapiens), Q9UIF8. hit rate 4.4% among 360,000. AlphaScreen BAZ2B-H3K14Ac peptide displacement; note: nearly all actives have a fitted effect of over 60% in size
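In this displacement format the biotinylated H3(5-23) peptide acetylated at Lys14 serves as ligand at 50 nM, with BAZ2B at 50 nM in PBS pH 7.4 containing 0.01% Tween-20. Donor and acceptor beads are 10 ug/mL final.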
HP1b binding inh: HTS for Inhibitors of HP1-beta Chromodomain Interactions with Methylated Histone Tails. hit rate 0.56% among 390,000. Chromobox protein homolog 1 (Homo sapiens), P83916. Potency, µM (doses to about 114 µM), most hits filed as inhibitors. AlphaScreen HP1-beta / biotin-H3K9me3 peptide binding; note: nearly all actives have a fitted effect of over 70% in size
Target sequence (P83916 whole entry, looked up): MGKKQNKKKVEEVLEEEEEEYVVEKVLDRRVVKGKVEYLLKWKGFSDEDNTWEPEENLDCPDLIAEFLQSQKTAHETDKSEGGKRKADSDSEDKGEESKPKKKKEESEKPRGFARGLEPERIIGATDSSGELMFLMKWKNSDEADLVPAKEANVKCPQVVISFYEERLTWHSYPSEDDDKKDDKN
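Compound inhibition of the preformed complex between 50 nM HP1-beta and 50 nM biotinylated H3K9me3 peptide was read by AlphaScreen. Buffer was PBS pH 7.4 with 0.01% Tween-20. Incubations ran 30 min at room temperature, with 10 ug/mL donor/acceptor beads.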
JMJD2A Tudor: qHTS Assay for Inhibitors of JMJD2A-Tudor Domain; Lysine-specific demethylase 4A (Homo sapiens), O75164; AlphaScreen JMJD2A-Tudor / H3K4me3 peptide binding; Potency, µM (series often up to 114 µM), most hits filed as inhibitors; hit rate 4.4% among 390,000; AID 504339, 2011; note: nearly all actives have a fitted effect of over 50% in size
ALOX12 inh: Primary qHTS assay for inhibitors of human arachidonate 12S-lipoxygenase (ALOX12): Round 2; purified 12hLO, xylenol orange hydroperoxide absorbance; hit rate 1.1% among 580,000; Potency, µM (doses to about 108 µM), actives largely listed as inhibitors; AID 1671190, 2021; Polyunsaturated fatty acid lipoxygenase ALOX12 (Homo sapiens), P18054
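Purified human 12hLO (150 nM final) in 25 mM Hepes, 0.01% Triton X-100, pH 7.0 was preincubated 15 min at room temperature with compound. Then 40 uM arachidonic acid was added, 30 min. Hydroperoxide was read by Fe-XO absorbance ratio 573/405 nm.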
PLK1 PBD block: qHTS for Inhibitors of PLK1-PDB (polo-like kinase 1 - polo-box domain): Primary Screen. Potency, µM, actives largely listed as inhibitors. Plk1 PBD binding of FITC phosphopeptide, fluorescence polarization. AID 720504, 2013. hit rate 2.8% among 360,000; note: series mostly up to about 57 µM; nearly all actives have a fitted effect of over 65% in size
Numbers stand for hits; ! = not confirmed by another sample; [ ] = remark or other dose. Calls come from the whole dose curve; as a rule, active = well fitted curve in the direction sought with a large enough effect; inconclusive = small, poorly fitted or top-dose-only effect, or another doubt; inactive = no such curve, though single readings can be large; an effect the other way counts as inactive or inconclusive.

For Cc1nc2ccccn2c1C(=O)N/N=C/c1ccc([N+](=O)[O-])o1 the results were G9a inh 50µM, BAZ2B block 45µM, HP1b binding inh inconclusive, JMJD2A Tudor 40µM, ALOX12 inh inactive and PLK1 PBD block inactive.
CCCCCC(=O)N/N=C/c1ccc([N+](=O)[O-])o1 was read as G9a inh inactive, BAZ2B block inactive, HP1b binding inh inactive, JMJD2A Tudor inactive, ALOX12 inh inconclusive and PLK1 PBD block inactive.
CCCCC(=O)Nc1nnc(-c2ccco2)o1 was read as G9a inh inactive, BAZ2B block 79µM, HP1b binding inh inactive, JMJD2A Tudor 10µM, ALOX12 inh inactive and PLK1 PBD block inactive.
`CCOc1ccc(N2C(=O)CC(N3CCN(c4ccccc4F)CC3)C2=O)cc1` (stereo not drawn) gave G9a inh inactive, BAZ2B block inactive, HP1b binding inh inactive, JMJD2A Tudor inactive[11.4 µM], ALOX12 inh inactive and PLK1 PBD block 26.7µM.
Screening COc1cc(/C=C/C(=O)c2ccc3c(c2)OCO3)cc(Cl)c1O returned G9a inh 44.7µM, BAZ2B block inconclusive, HP1b binding inh inconclusive, JMJD2A Tudor inconclusive, ALOX12 inh inconclusive and PLK1 PBD block inactive.
Screening O=C(O)Cc1ccc(C(=O)CSc2ccccc2)s1 returned G9a inh 56µM, BAZ2B block 50µM, HP1b binding inh inactive, JMJD2A Tudor 56µM, ALOX12 inh inactive and PLK1 PBD block 12µM.
`CN(C)c1ccc(N/C=C/C(=O)c2ccco2)cc1` gave G9a inh 7.1µM, BAZ2B block 35µM, HP1b binding inh inactive, JMJD2A Tudor inconclusive, ALOX12 inh inconclusive and PLK1 PBD block inactive.
`Cc1ccc(CNC(=O)CSc2nc3c(sc4ccccc43)c(=O)n2CCCN2CCCC2)cc1` gave G9a inh inactive, BAZ2B block inactive, HP1b binding inh inactive, JMJD2A Tudor inactive, ALOX12 inh inactive and PLK1 PBD block inactive.
`CCOC(=O)c1ccc(N/N=C/c2cc(Br)cc([N+](=O)[O-])c2O)cc1` gave G9a inh 0.56µM, BAZ2B block inconclusive, HP1b binding inh inconclusive, JMJD2A Tudor 10µM, ALOX12 inh inconclusive and PLK1 PBD block inconclusive.
Cc1ccc(OCCN2C(=O)C(=O)c3cc(C)ccc32)cc1 was read as G9a inh 25.1µM, BAZ2B block 35.5µM, HP1b binding inh inconclusive, JMJD2A Tudor 56.2µM, ALOX12 inh inconclusive and PLK1 PBD block inconclusive.
For COc1ccc(N=C2S/C(=C\c3cc(C)n(C)c3C)C(=O)N2CC(C)C)cc1 the results were G9a inh inactive[12.7 µM], BAZ2B block inconclusive, HP1b binding inh inconclusive, JMJD2A Tudor 40µM, ALOX12 inh inactive and PLK1 PBD block inactive.
Screening CC1CCCN(c2ccc(C(=O)Nc3ccc4c(c3)OCO4)cc2[N+](=O)[O-])C1 (stereo not drawn) returned G9a inh 22µM, BAZ2B block inconclusive, HP1b binding inh inconclusive, JMJD2A Tudor inconclusive, ALOX12 inh inactive and PLK1 PBD block inactive.
Screening CCOC(=O)N1CCN(C(=O)c2sc3nc(-c4ccc(F)cc4)cn3c2C)CC1 returned G9a inh inactive, BAZ2B block inactive, HP1b binding inh inactive, JMJD2A Tudor inactive, ALOX12 inh inactive and PLK1 PBD block inactive.
Screening O=c1c2ccccc2[nH]c(=S)n1Cc1cccs1 returned G9a inh inactive, BAZ2B block inactive, HP1b binding inh inactive, JMJD2A Tudor inactive, ALOX12 inh inactive and PLK1 PBD block inactive.
Screening Cc1nnc(N(Cc2ccco2)C(=O)c2cccc(C#N)c2)s1 returned G9a inh inactive[12.7 µM], BAZ2B block inactive, HP1b binding inh inactive, JMJD2A Tudor inactive[11.4 µM], ALOX12 inh inactive and PLK1 PBD block 29.9µM.
Cc1cccc(NC(=O)CNC(=O)Cn2c(=O)n(C)c3ccccc32)c1C was read as ALOX12 inh inactive.
Fc1ccc(-n2c(=S)[nH]c3cccnc32)cc1 was read as BAZ2B block inactive, HP1b binding inh 70.8µM, JMJD2A Tudor 15.8µM, ALOX12 inh inconclusive and PLK1 PBD block 11.9µM.
COC(=O)CC1SC(=O)NC1=Nc1ccc(C)cc1 (stereo not drawn) was read as G9a inh inactive[12.7 µM], BAZ2B block inactive, HP1b binding inh inactive, JMJD2A Tudor inactive, ALOX12 inh inactive and PLK1 PBD block inactive.
Screening CSc1ccc(-c2nc3cccc(C)n3c2Nc2ccc3c(c2)OCO3)cc1 returned G9a inh 5.6µM, HP1b binding inh inconclusive, JMJD2A Tudor 28µM and ALOX12 inh inconclusive.
Screening O=C(CSc1nnc(CNC(=O)c2ccccc2)o1)NCc1ccc(F)cc1 returned G9a inh inactive, BAZ2B block inactive, HP1b binding inh inactive, JMJD2A Tudor inactive, ALOX12 inh inactive and PLK1 PBD block inactive.
CCC1(CC)NC(=O)N(CC(=O)OCC(=O)Nc2cc(C)ccc2C)C1=O was read as G9a inh inactive, BAZ2B block inactive, HP1b binding inh inactive, JMJD2A Tudor inactive, ALOX12 inh inactive and PLK1 PBD block inactive.
`O=C(C[C@@H]1CCNC[C@@H]1Cc1cc(-c2ccc(F)cc2)on1)NCc1ccccc1` gave ALOX12 inh inactive.
For CCc1cccc(CC)c1NC(=O)CCS(=O)(=O)c1ccc(Br)cc1 the results were G9a inh inactive, BAZ2B block inactive, HP1b binding inh inactive, JMJD2A Tudor inactive and ALOX12 inh inactive.
Screening COc1ccccc1CNC(=O)c1cc(C(C)C)nc2ccccc12 returned G9a inh inactive, BAZ2B block inactive, HP1b binding inh inactive, JMJD2A Tudor inactive, ALOX12 inh inactive and PLK1 PBD block inactive.
For O=C(Nc1cccc(F)c1)C(=O)c1c[nH]c2ccccc12 the results were ALOX12 inh inactive.
`C=CCOc1ccc(/C=C/C(=O)N2CCCN(S(=O)(=O)c3c(C)noc3C)CC2)cc1` gave G9a inh 44.7µM, BAZ2B block inactive, HP1b binding inh inactive, JMJD2A Tudor inactive, ALOX12 inh inactive and PLK1 PBD block inactive.
For CC(=O)N1c2ccc(S(=O)(=O)N3CCC(C(=O)Nc4cccc(C)c4C)CC3)cc2CC1C (stereo not drawn) the results were G9a inh inactive, BAZ2B block inactive, HP1b binding inh inactive, JMJD2A Tudor inconclusive, ALOX12 inh inactive and PLK1 PBD block 24µM.
For CCCC(=O)NCCc1c(I)[nH]c2ccc(OC)cc12 the results were G9a inh inactive and ALOX12 inh inconclusive.
Screening COc1ccc(C)cc1-n1cnc2cc(C(=O)NC3CCCC3)ccc21 returned G9a inh inactive, BAZ2B block inactive, HP1b binding inh inactive, JMJD2A Tudor inactive and ALOX12 inh inactive.
